In patent publication US6124449, “High affinity TGFβ nucleic acid ligands and inhibitors” (NeXstar Pharmaceuticals, Inc.):

Assays:
KGF (hKGF) = target: T1, KGF (hKGF) (Homo sapiens, UniProt P21781 P21781:32-194); experiment: filter; similar to random RNA; conditions: label: 5'-biotin for BIAcore specificity; proposed double pseudoknot; ssRNA; 2'-F C and U
T1 sequence: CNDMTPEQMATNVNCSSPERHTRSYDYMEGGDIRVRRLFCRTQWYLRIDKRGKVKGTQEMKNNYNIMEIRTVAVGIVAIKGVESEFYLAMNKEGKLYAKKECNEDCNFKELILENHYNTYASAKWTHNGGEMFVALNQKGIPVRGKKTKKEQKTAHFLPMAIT

VEGF (hVEGF) = VEGF (hVEGF) (Homo sapiens, UniProt P15692-4 P15692-4:27-191); experiment: filter; similar to random RNA; conditions: chain copies: 2; label: 5'-biotin for BIAcore specificity; proposed double pseudoknot; ssRNA; 2'-F C and U
TGF-beta2 = target: T2, TGF-beta2 (Homo sapiens, UniProt P61812 P61812:303-414); experiment: filter; similar to random RNA by filter; conditions: chain copies: 2; label: 5'-biotin for BIAcore specificity; proposed double pseudoknot; ssRNA; 2'-F C and U
T2 sequence: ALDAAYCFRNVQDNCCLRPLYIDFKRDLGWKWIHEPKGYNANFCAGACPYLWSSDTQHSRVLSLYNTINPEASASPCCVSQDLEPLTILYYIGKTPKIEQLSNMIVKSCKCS

VEGF (hVEGF), sequence (P15692 other isoform, or with tags, fused parts or gaps): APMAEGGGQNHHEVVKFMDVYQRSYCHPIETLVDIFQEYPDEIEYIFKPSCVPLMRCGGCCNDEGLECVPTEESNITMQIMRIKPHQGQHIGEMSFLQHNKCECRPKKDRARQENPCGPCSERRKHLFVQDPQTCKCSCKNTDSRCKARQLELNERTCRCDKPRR

| Sequence | binding signal (KGF (hKGF)) [fold Kd vs hTGF-beta1] | binding signal (VEGF (hVEGF)) [fold Kd vs hTGF-beta1] | binding signal (TGF-beta2) [fold Kd vs hTGF-beta1] |
| --- | --- | --- | --- |
| GGGAGGACGAUGCGGGGGUUAUUGGGCGUCAACAUCCCCGAUUCUUUUCACGUCCAGACGACUCGCCCGA | > 34000 | > 340000 | > 340000 |
| GGGAGGACGAUGCGGUUAUGGGCGUCAACACCGCUAUUACAGUUUUCGCCUCCCCCAGACGACUCGCCCGA | > 34000 | > 340000 | > 340000 |
